Results on eight compounds are retold here after PubChem BioAssay.

Structures are written as SMILES. The source made the active and inactive calls.

The subject of assay [1] is Plasmodium falciparum Sir2 (PF13_0152, Sir2A). Nature of the assay: pfSir2 binders on small-molecule microarrays, primary screen, biochemical, small-molecule microarray, 635 nm fluorescence (AID 1098).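 Further: score merges spot fluorescence intensity with its signal-to-noise ratio.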 Conditions: small-molecule microarray binding, fluorescence 635 nm; higher = more signal.
A short description of assay [2]: small-molecule microarray binders of probe aDKK1, primary screen, biochemical, biotinylated probe, 635/667 nm fluorescence (AID 1099).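 Further: score merges 667nm spot fluorescence with signal to noise across triplicate slides; reference of the scale not given here.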 Conditions: higher = more signal.
The nature of assay [3]: small-molecule microarray binders of probe aCHRDL2, primary screen, biochemical, biotinylated probe, 635/667 nm fluorescence (AID 1100). Conditions: higher = more signal.
A short description of assay [4]: splicing luciferase reporter signal modulators, primary screen, spliceosome inhibition project, cell-based, HEK293, splice +/- reporter (AID 1101).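 Further: HEK293 cells carrying a splicing-competent luciferase reporter gene; test concentration not given here.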 The conditions noted are these: luminescence, 24 h, higher = more signal, called active from +8 up or from −8 down. On the technique in general: Reporter assays use an easily measured gene product as a stand-in for the process of interest.

The target in assay [5] is Fibroblast growth factor 10 (Homo sapiens) (UniProt O15520). Nature of the assay: FGF10 binders on small-molecule microarrays, primary screen, biochemical, small-molecule microarray, 635 nm fluorescence (AID 1102). The conditions noted are these: FGF10 binding, fluorescence 635 nm, higher = more signal.
Sequence of Fibroblast growth factor 10 (Homo sapiens) (O15520 whole entry, looked up): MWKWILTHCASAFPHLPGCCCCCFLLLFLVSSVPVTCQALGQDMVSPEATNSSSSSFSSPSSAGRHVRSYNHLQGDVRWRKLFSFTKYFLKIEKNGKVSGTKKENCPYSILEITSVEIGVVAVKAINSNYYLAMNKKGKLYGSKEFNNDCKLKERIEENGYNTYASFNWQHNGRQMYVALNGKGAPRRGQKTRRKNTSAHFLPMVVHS
Assay [6] deals with glycogen synthase kinase-3 (GSK3A per assay name; protocol says GSK3B). Nature of the assay: GSK3 binders on small-molecule microarrays, primary screen, biochemical, small-molecule microarray, 635 nm fluorescence, GSK3A (AID 1103). Further: the record names both GSK3A and GSK3B. The conditions noted are these: small-molecule microarray binding, fluorescence 635 nm; higher = more signal.
The target in assay [7] is Epidermal growth factor receptor (Homo sapiens) (UniProt P00533). Nature of the assay: EGFR binders on small-molecule microarrays, primary screen, biochemical, small-molecule microarray, 635 nm fluorescence (AID 1104).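 Further: score merges 667 nm emission intensity with spot signal to noise over triplicate slides.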 The conditions noted are these: EGFR binding, higher = more signal.
Sequence of Epidermal growth factor receptor (Homo sapiens) (P00533 whole entry, looked up): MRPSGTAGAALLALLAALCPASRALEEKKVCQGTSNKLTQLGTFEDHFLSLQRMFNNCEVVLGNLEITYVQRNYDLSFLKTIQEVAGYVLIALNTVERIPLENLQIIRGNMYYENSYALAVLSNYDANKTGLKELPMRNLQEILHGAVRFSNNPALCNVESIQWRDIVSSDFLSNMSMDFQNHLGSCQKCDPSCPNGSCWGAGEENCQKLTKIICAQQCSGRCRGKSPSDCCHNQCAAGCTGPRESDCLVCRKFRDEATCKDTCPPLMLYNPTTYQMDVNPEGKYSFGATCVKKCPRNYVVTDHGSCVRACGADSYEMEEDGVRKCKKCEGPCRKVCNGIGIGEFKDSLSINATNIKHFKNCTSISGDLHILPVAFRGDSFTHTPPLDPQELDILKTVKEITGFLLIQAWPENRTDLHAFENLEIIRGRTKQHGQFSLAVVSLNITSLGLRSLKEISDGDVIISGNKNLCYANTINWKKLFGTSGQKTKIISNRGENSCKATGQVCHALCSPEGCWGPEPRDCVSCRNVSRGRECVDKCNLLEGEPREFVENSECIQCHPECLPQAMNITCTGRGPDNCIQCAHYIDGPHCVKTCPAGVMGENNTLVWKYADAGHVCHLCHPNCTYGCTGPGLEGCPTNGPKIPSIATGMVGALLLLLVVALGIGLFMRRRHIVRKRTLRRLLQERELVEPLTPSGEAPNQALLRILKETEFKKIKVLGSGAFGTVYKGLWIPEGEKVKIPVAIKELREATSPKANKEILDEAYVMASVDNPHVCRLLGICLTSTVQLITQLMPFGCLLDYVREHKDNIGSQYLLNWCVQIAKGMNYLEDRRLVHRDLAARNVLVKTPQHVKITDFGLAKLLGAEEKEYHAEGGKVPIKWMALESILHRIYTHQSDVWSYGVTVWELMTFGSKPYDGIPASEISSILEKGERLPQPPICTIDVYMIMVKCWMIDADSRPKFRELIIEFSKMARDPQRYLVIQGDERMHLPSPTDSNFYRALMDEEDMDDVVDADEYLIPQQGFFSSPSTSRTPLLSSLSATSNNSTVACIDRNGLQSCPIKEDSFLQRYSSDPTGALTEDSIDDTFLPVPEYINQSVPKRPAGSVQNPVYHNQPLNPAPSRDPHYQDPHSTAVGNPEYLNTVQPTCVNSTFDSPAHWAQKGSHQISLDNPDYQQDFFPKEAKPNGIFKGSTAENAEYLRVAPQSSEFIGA
Assay [8] concerns the target Follistatin-related protein 3 (Homo sapiens) (UniProt O95633). Nature of the assay: FSTL3 binders on small-molecule microarrays, primary screen, biochemical, small-molecule microarray, 635 nm fluorescence (AID 1105).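 Further: score merges emission near 667 nm and signal to noise per printed spot across three slides.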 Conditions: FSTL3 binding, higher = more signal.
Assay [9] addresses Dickkopf-related protein 1 (Homo sapiens) (UniProt O94907). Nature of the assay: DKK1 binders on small-molecule microarrays, primary screen, biochemical, small-molecule microarray, 635 nm fluorescence scan (AID 1106).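 Further: score merges emission near 667 nm with signal to noise over three replicate slides.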 Conditions: DKK1 binding, higher = more signal.
Assay [10] deals with Inhibin beta A chain (activin A). Nature of the assay: INHBA (activin A) binders on microarrays, primary screen, biochemical, small-molecule microarray, 635 nm fluorescence scan (AID 1107).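 Further: mouse activin A protein probed at 4.33 µg/mL on printed slides; score merges bound-protein fluorescence near 667 nm with spot signal-to-noise.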 The conditions noted are these: small-molecule microarray binding, higher = more signal.

Sequence of Dickkopf-related protein 1 (Homo sapiens) (O94907 whole entry, looked up): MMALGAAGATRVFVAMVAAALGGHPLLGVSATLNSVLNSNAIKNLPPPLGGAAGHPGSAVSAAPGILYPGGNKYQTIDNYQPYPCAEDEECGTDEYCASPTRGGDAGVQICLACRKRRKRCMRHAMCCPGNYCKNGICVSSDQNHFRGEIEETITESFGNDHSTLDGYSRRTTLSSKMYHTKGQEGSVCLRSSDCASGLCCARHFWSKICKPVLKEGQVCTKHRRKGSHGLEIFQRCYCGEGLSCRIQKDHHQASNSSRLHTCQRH
Sequence of Follistatin-related protein 3 (Homo sapiens) (O95633 whole entry, looked up): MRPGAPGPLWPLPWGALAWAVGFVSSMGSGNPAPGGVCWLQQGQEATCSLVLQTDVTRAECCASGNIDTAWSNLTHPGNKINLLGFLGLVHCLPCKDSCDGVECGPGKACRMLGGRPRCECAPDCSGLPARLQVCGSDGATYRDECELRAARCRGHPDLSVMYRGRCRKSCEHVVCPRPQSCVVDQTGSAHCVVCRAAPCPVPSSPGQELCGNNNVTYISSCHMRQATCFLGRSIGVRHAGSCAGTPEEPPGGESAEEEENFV

With `O=C1O[C@H](c2ccccc2)[C@H](c2ccccc2)N2[C@H]1[C@@H](C(=O)NC[C@H](O)c1ccccc1)[C@]1(C(=O)Nc3ccc(C#CC4(O)CCCCCC4)cc31)[C@H]2c1ccccc1OCCO`, the composite z-score in assay [1] was 1.51; in assay [2] it was -0.26; in assay [3], -0.313; in assay [5] it was 1.17; in [6], 1.16; in assay [7] it was -0.028. In addition, the composite z-score in assay [8] came out at 0.948; in [9], 0.178; in [10], 0.048. Besides, the z-score in [4] was -1.11 (inactive).
Consider `COCCOC(=O)N1C(=O)[C@@]2(c3cc(C#CCC(C(=O)OC)C(=O)OC)ccc31)[C@H](c1ccc(OCCO)cc1)N1[C@H](c3ccccc3)[C@H](c3ccccc3)OC(=O)[C@H]1[C@@H]2C(=O)NC[C@H](O)c1ccccc1`, for which the composite z-score is 1.52 in assay [1]; -0.405 in [2]; -0.189 in [3]; 1.5 in assay [5]; 1.3 in [6]; 0.586 in [7]. Also, the results for the composite z-score in assay [8], in assay [9] and in assay [10] were 1.29, 0.356 and 0.094, respectively. In assay [4], the z-score was 0.0782 (inactive).
`O=S(=O)(NCCCO)c1ccc(Br)cc1`: the composite z-score in [1] worked out at 0.373; in assay [2] it was 0.101; in assay [3] it was 0.248; in assay [5], 0.568; in assay [6] it was 0.309; in assay [7] it was 0.598. Further, the composite z-score in assay [8] was 0.175; in assay [9], -0.0155; in assay [10], 0.363. Also, the z-score in assay [4] is -1.03 (inactive).
For the compound `COc1cc2c(cc1O)C(c1ccc(CN3CCCC3)cc1)N(Cc1sc3ccccc3c1Cl)CC2` (stereo not given), the composite z-score in [1] is 1.41; in [2], 0.0829; in [3], 0.234; in assay [5] it was 0.514; in assay [6], -0.111; in assay [7], 0.521. Moreover, the composite z-score is 0.988 in [8], 1.12 in [9] and 1.35 in assay [10]. Besides, the z-score in [4] was -0.478 (inactive).
Consider `O=C(NCC(O)CO)[C@@]1(Cc2ccccc2)N=C(c2ccc(OCCCO)cc2)O[C@H]1c1ccccc1` (stereo not given in full), for which the composite z-score in assay [1] was 0.616; in [2], 1.15; in assay [3] it was 1.36; in [5], 0.698; in [6] it was 0.591; in assay [7] it was -1.2. Moreover, the composite z-score in assay [8] is -0.378; in assay [9] it was -0.72; in assay [10] it was 0.661. Also, the z-score in [4] is -0.395 (inactive).
With `COCCOC(=O)N1C(=O)[C@@]2(c3cc(C#CC4=CCCCC4)ccc31)[C@H](C(=O)N1CCN(c3ncccn3)CC1)[C@H]1C(=O)O[C@H](c3ccccc3)[C@H](c3ccccc3)N1[C@@H]2c1ccc(OCCO)cc1`, the composite z-score in assay [1] is -0.424; in assay [2] it was 0.282; in assay [3], 0.298; in [5] it was 1.3; in assay [6], 1.18; in assay [7], 0.959. Also, the composite z-score worked out at 1.37 in assay [8], 0.994 in [9] and 1.26 in assay [10]. For the same compound, the z-score in assay [4] was -0.902 (inactive).
With `CN1C(=O)C2C=CC(C(O)c3ccccc3)N(NC(=O)OC(C)(C)C)C2C1=O` (stereo not given), the composite z-score was 0.782 in assay [1]; 0.153 in assay [2]; 0.455 in [3]; 0.35 in [5]; 0.459 in [6]; -0.043 in assay [7]. The composite z-score in [8] is -0.0889; in [9], -0.237; in [10] it was 0.375. The z-score in assay [4] is 1.54 (inactive).
As to `COc1ccc(C(=O)Nc2cccc(CN3C(=O)[C@@]4(O[C@@H](CCn5cc([C@H](O)c6ccccc6)nn5)[C@H]([Si](C)(C)c5ccc(OC)cc5)[C@H]4C)c4ccccc43)c2)cc1`, the composite z-score in [1] was 1.19; in assay [2], 0.142; in assay [3], 0.634; in assay [5], 1.21; in assay [6] it was 0.175; in assay [7], -0.219. Moreover, the values for the composite z-score in assay [8], in [9] and in assay [10] were 0.206, 0.249 and 1.16, respectively. Also, the z-score in assay [4] is -1.46 (inactive).
